Assay [1] is described as follows: IUF_NPC2c_oligodendrocyte_migration_120hr: Leibniz Research Institute for Environmental Medicine (IUF) 120-hour Neural Progenitor Cell Migration Assay for Oligodendrocyte Migration (NPC2c) (AID 2284297).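 Note: O4-positive oligodendrocyte migration distance divided by radial glia migration distance.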 The method, boiled down:
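Human fetal neural progenitor spheres (0.3 mm) are plated on poly-D-lysine/laminin in N2 differentiation medium and exposed for 120 h, with half-medium renewal at day 3. Oligodendrocyte (O4+) migration distance comes from ICC imaging, normalised to radial glia migration.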

Assay [2] can be described thus: IUF_NPC2a_radial_glia_migration_120hr: Leibniz Research Institute for Environmental Medicine (IUF) 120-hour Neural Progenitor Cell Migration Assay for Radial Glia Migration (NPC2a) (AID 2284298). The method, boiled down: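 Human fetal-cortex neural progenitor spheres (0.3 mm) plated on poly-D-lysine/laminin in N2 differentiation medium, exposed 120 h at 37C with half-medium renewal at day 3. Radial glia migration distance (um) measured from Hoechst-stained nuclei images; DMSO baseline.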

Assay [3] can be described thus: IUF_NPC2a_radial_glia_migration_72hr: Leibniz Research Institute for Environmental Medicine (IUF) 72-hour Neural Progenitor Cell Migration Assay for Radial Glia Migration (NPC2a) (AID 2284299). In outline:
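Readout: mean of four manual brightfield measurements of radial glia migration distance (um) at 72 h. hNPC spheres (0.3 mm) exposed to 7 compound concentrations plus solvent control on PDL/laminin, 37C, 5% CO2; activity fitted relative to DMSO.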

The nature of assay [4]: IUF_NPC2b_neuronal_migration_120hr: Leibniz Research Institute for Environmental Medicine (IUF) 120-hour Neural Progenitor Cell Migration Assay for Neuron Migration (NPC2b) (AID 2284300). In outline:
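0.3 mm hNPC spheres on poly-D-lysine/laminin in N2 differentiation medium exposed 120 h, half-medium refresh day 3; 7 concentrations, DMSO max 0.1%. Neuron (TUBB3) distance from sphere core by ICC imaging, normalised to radial glia migration.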

Read-out in assay [5]: Plasminogen activator inhibitor-1 (PAI1), SERPINE1 (gene 5054)
Description: BSK_MyoF_PAI1: BioMAP Diversity Plus: MyoF Assay for Plasminogen activator inhibitor-1 (PAI1) Biomarker Activity (AID 2284256).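 For outcome: PAI-1 read 24 h after compound addition.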 Conditions: primary human lung fibroblasts. In outline:
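Primary human lung fibroblasts treated with chemical for 24 h; PAI-1 levels quantified by ELISA relative to DMSO. Cytotoxicity was assessed in parallel cultures by SRB total-protein staining (0.1% SRB after 10% TCA fixation, 560 nm).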

Read-out in assay [6]: Interleukin-8 (IL8), CXCL8 (gene 3576)
Description: BSK_MyoF_IL8: BioMAP Diversity Plus: MyoF Assay for Interleukin-8 (IL8) Biomarker Activity (AID 2284261). Conditions: primary human lung fibroblasts. In outline: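 Human lung fibroblast (MyoF system) cultures dosed for 24 h, then IL-8 measured by ELISA. Response taken relative to DMSO; parallel SRB total-protein staining for cytotoxicity.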

Read-out in assay [7]: Decorin, DCN (gene 1634)
The assay can be described thus: BSK_MyoF_Decorin: BioMAP Diversity Plus: MyoF Assay for Decorin Biomarker Activity (AID 2284265). Conditions: primary human lung fibroblasts. The method, boiled down:
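Human lung fibroblast cultures were dosed for 24 h, and decorin was then measured by ELISA. Parallel cultures were stained with sulforhodamine B for total protein as a cytotoxicity check. Gain of signal was fitted relative to DMSO.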

Assay [8] is described as follows: BSK_MyoF_SRB: Viability Assessment in the BioMAP Diversity Plus: MyoF Assay (AID 2284267).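 Note: total protein by SRB absorbance in parallel cultures as cytotoxicity measure; cells assessed 24 h after compound addition.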 Particulars: primary human lung fibroblasts. In outline:
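Lung fibroblast cultures, 24 h post-dose; fix 10% TCA, stain 0.1% SRB, read 560 nm. Signal = total protein as cytotoxicity measure; fitted relative to DMSO negative control.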

Read-out in assay [9]: Matrix Metallopeptidase 1 (MMP1), MMP1 (gene 4312)
The assay can be described thus: BSK_MyoF_MMP1: BioMAP Diversity Plus: MyoF Assay for Matrix Metallopeptidase 1 (MMP1) Biomarker Activity (AID 2284268). Conditions: primary human lung fibroblasts. The method, boiled down:
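Human lung fibroblast primary cells; MMP1 measured by ELISA 24 h after dosing, fitted in the positive direction relative to DMSO. Parallel SRB staining (0.1%, after 10% TCA fixation, 560 nm) assesses overt cytotoxicity.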

Read-out in assay [10]: TIMP metallopeptidase inhibitor 1 (TIMP1), TIMP1 (gene 7076)
The assay can be described thus: BSK_MyoF_TIMP1: BioMAP Diversity Plus: MyoF Assay for TIMP metallopeptidase inhibitor 1 (TIMP1) Biomarker Activity (AID 2284269). Particulars: primary human lung fibroblasts. The method, boiled down:
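TIMP-1 levels were determined by ELISA in human lung fibroblasts treated for 24 h. DMSO served as negative control and baseline for upward curve fitting.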

The structures appear in SMILES notation. Where “and” joins values, the source holds several entries; their conditions need not be identical. Equal entries are not always repeated. Some structures have more than one record in an assay (separate samples or runs), and their calls can disagree. Calls of active or inactive are those of the source. Rule for the calls: active = hit-call score of the fitted dose curve at least 0.9, where 1 is the maximum; inactive = score below 0.9.

Regarding `COP(=O)(OC)C(O)C(Cl)(Cl)Cl` (stereo not given), the molecule was classed as inactive in assay [1], in assay [2], in assay [3] and in [4].

Consider `CCOP(=S)(Oc1cnc(C(C)(C)C)nc1)OC(C)C` (stereo not given), for which the result in [1], in assay [2], in assay [3] and in [4] was inactive.

For `CCCSP(=O)(OCC)SCCC`, the result in assay [1], in assay [2], in assay [3] and in [4] was inactive.

On to `C=C(C)[C@H]1Cc2c(ccc3c2O[C@@H]2COc4cc(OC)c(OC)cc4[C@@H]2C3=O)O1`, for which the AC50 in assay [1] is 0.0062 µM (active); in assay [2], 244 nM (active) and 3.4 nM (active); in assay [3] it was 220 nM (active) and 4.24 nM (active); in assay [4] it was 9.58 nM (active). Besides, the molecule was classed as inactive in assay [1] and in assay [4].

For the molecule `CN(C)[C@@H]1C(=O)C(C(N)=O)=C(O)[C@@]2(O)C(=O)C3=C(O)c4c(O)cccc4[C@@](C)(O)[C@H]3[C@H](O)[C@@H]12`, the result in [5], in [6], in assay [7], in assay [8], in assay [9] and in assay [10] was inactive. For the same molecule, the AC50 in assay [1] was 55.1 µM (active); in assay [2], 42.5 µM (active); in [3] it was 76.1 µM (active); in [4], 38700 nM (active).

With `CC1=NNC(=O)N(/N=C/c2cccnc2)C1`, the call in assay [1], in [2], in [3] and in [4] was inactive.

In the case of `CC(C)N(C(=O)SCC(Cl)=C(Cl)Cl)C(C)C`, the molecule was classed as inactive in assay [1], in assay [3] and in assay [4]. The AC50 in assay [2] is 4.18 µM (active).

For the molecule `COP(=O)(NC(C)=O)SC` (stereo not given), the outcome in [1], in assay [2], in [3] and in assay [4] was inactive.

As for `CC(=NC#N)N(C)Cc1ccc(Cl)nc1`, the molecule was classed as inactive in [1], in [2], in [3] and in assay [4].

`CSC1=N[C@@](C)(c2ccccc2)C(=O)N1Nc1ccccc1`: the outcome in [1], in assay [2], in [3] and in assay [4] was inactive.

On to `O=[N+]([O-])c1cc(C(F)(F)F)c(Cl)c([N+](=O)[O-])c1Nc1ncc(C(F)(F)F)cc1Cl`, for which the AC50 in [5] was 2.2 µM (active); in [6] it was 20 µM (active); in assay [7] it was 5.88 µM (active); in assay [8] it was 2.6 µM (active); in assay [9], 3.25 µM (active); in assay [10], 3.9 µM (active). For the same molecule, the AC50 is 0.736 µM (active) in assay [1], 0.832 µM (active) in assay [2], 0.73 µM (active) in [3] and 796 nM (active) in assay [4].

For `CCOP(=S)(OCC)OC(Cl)C(Cl)(Cl)Cl` (stereo not given), the outcome in [1], in assay [3] and in [4] was inactive. For the same molecule, the AC50 in [2] was 22.8 µM (active).

On to `CCOP(=S)(OCC)SCCSCC`, for which the result in [1], in assay [2], in [3] and in assay [4] was inactive.

For the molecule `CCCCSP(=O)(SCCCC)SCCCC`, the result in assay [1], in [2], in assay [3] and in assay [4] was inactive.

On to `COP(=O)(OC)OC(Br)C(Cl)(Cl)Br` (stereo not given), for which the AC50 was 34.9 µM (active) in assay [1], 35.4 µM (active) in assay [2], 39 µM (active) in [3] and 38100 nM (active) in assay [4].

Turning to `CCOC(=O)CC(SP(=O)(OC)OC)C(=O)OCC` (stereo not given), the molecule was classed as inactive in assay [1], in [2], in assay [3] and in assay [4].

Consider `CC[C@H](C)[C@H]1O[C@]2(C=C[C@@H]1C)C[C@@H]1C[C@@H](C/C=C(\C)[C@@H](O[C@H]3C[C@H](OC)[C@@H](O[C@H]4C[C@H](OC)[C@@H](NC)[C@H](C)O4)[C@H](C)O3)[C@@H](C)/C=C/C=C3\CO[C@@H]4[C@H](O)C(C)=C[C@@H](C(=O)O1)[C@]34O)O2`, for which the AC50 in assay [1] was 932 nM (active) and 1.74 µM (active); in [2], 1.1 µM (active) and 2.22 µM (active); in [3] it was 2.13 µM (active) and 3.89 µM (active); in [4], 1.07 µM (active) and 3.32 µM (active).

Consider `S=C1NCCN1`, for which the molecule was classed as inactive in assay [1], in [2], in [3] and in assay [4].

For `CCOP(=O)(NC(C)C)Oc1ccc(SC)c(C)c1` (stereo not given), the molecule was classed as inactive in assay [1], in assay [3] and in [4]. In addition, the AC50 in [2] is 33.7 µM (active).

On to `CCOP(=O)(OCC)Oc1cc(C)nc(C(C)C)n1`, for which the call in assay [1], in [2], in assay [3] and in assay [4] was inactive.

Consider `CON=C(C(=O)OC)c1ccccc1CON=C(C)c1cccc(C(F)(F)F)c1`, for which the AC50 was 71.2 µM (active) in assay [1] and 11.8 µM (active) in assay [2]. Further, the call in assay [3] and in assay [4] was inactive.

`CCOP(=S)(OCC)Oc1cc(C)nc(C(C)C)n1`: the outcome in assay [1], in assay [2], in [3] and in assay [4] was inactive.

As to `CN1COCN(Cc2cnc(Cl)s2)C1=N[N+](=O)[O-]`, the result in [1], in assay [2], in assay [3] and in [4] was inactive.

`C[N+]1(C)CCCCC1`: the molecule was classed as inactive in assay [1], in [2], in assay [3] and in [4].

Values taken from PubChem BioAssay (EPA / NIEHS).
